Several values for one entry are separate records, joined by “and”; a condition that tells them apart may be missing. Identical values can stand only once. Records with an inconclusive call do not appear. Activity calls are given as the source filed them. Calls follow the shape of the dose curve; as a rule, active = well fitted inhibition curve with a large enough effect; inconclusive = small, poorly fitted or top-dose-only effect; inactive = flat fitted curve, though single readings scatter. Non-standard residues stand in square brackets, D forms with d. Residues, ends and D or L forms follow the SMILES beside them. *: point of attachment. Sta = CC(C)C[C@H](N)[C@@H](O)CC(=O)O; Isovaleryl = CC(C)CC(=O)*
Legend:
[1] = system: W2; assay: qHTS profiling for inhibitors of Plasmodium falciparum proliferation (AID 504749); conditions: P. falciparum in erythrocytes, SYBR Green DNA, 72 h; series mostly up to 28.7 µM
How it was run: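 SYBR Green fluorescence (ex 485 nm, em 535 nm) reports parasite DNA after 72 h compound exposure of infected red cells at 0.3% parasitemia, 2.5% hematocrit; signal normalized to 0.29 uM artemisinin and vehicle wells.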

[2] = system: CRL-7250; assay: Cytotoxic Profiling of Annotated Libraries Using Quantitative High-Throughput Screening (AID 1296008); conditions: Five cell lines viability, CellTiter-Glo ATP luminescence, 48-72 h; max response: stronger effect = lower value; as to max response: % is scaled to controls: 0 for no effect and ±100 for the full control effect
How it was run: (§1)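 Cells exposed to compounds for 48 or 72 hr at 37 degrees Celsius. Viability read as ATP-coupled luminescence with CellTiter-Glo after 10 min at room temperature.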

[3] = system: HEK293; assay: as above; conditions: Five cell lines viability, CellTiter-Glo ATP luminescence, 48-72 h; max response: stronger effect = lower value
How it was run: as §1

[4] = system: KB-3-1; assay: as above; conditions: Five cell lines viability, CellTiter-Glo ATP luminescence, 48-72 h; max response: stronger effect = lower value
How it was run: as §1

[5] = system: NIH3T3; assay: as above; conditions: Five cell lines viability, CellTiter-Glo ATP luminescence, 48-72 h; max response: stronger effect = lower value
How it was run: as §1

[6] = system: MCC-13; assay: qHTS assay to identify novel small-molecules to repurpose for Merkel cell carcinoma treatment (AID 1296009); conditions: MCC and control cell lines, CellTiter-Glo viability, 72 h; series mostly up to 46 µM
How it was run: (§2)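 CellTiter-Glo luminescence after 72 hr compound exposure at 37 degree celsius gave cell viability. Libraries NPC and MIPE were run as 8- and 11-point dose responses; RLUs normalized to DMSO (negative) and no-cell (cytotoxicity) controls.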

[7] = system: HaCat; assay: Cytotoxic Profiling of Annotated Libraries Using Quantitative High-Throughput Screening (AID 1296008); conditions: Five cell lines viability, CellTiter-Glo ATP luminescence, 48-72 h; max response: stronger effect = lower value; as to max response: % is scaled to controls: 0 for no effect and ±100 for the full control effect
How it was run: as §1

[8] = system: MCC-26; assay: qHTS assay to identify novel small-molecules to repurpose for Merkel cell carcinoma treatment (AID 1296009); conditions: MCC and control cell lines, CellTiter-Glo viability, 72 h; series mostly up to 46 µM
How it was run: as §2

[9] = system: HACAT; assay: as above; conditions: MCC and control cell lines, CellTiter-Glo viability, 72 h
How it was run: as §2

[10] = system: HEK293T; assay: as above; conditions: MCC and control cell lines, CellTiter-Glo viability, 72 h; at 44.8 µM (top of the series) unless noted
How it was run: as §2

[11] = at 44.8 µM (top of the series) unless noted
Also: nearly all actives have a fitted effect of over 60% in size.
Potency is read from the fitted curve at half-maximal effect.

CCCc1cc(=O)[nH]c(=S)[nH]1
inactive: Potency [1] | max response [2] 1.74% and -1.3% | max response [3] 2.66% | max response [4] 0.476% | outcome [4] | outcome [5] inactive; activator | Potency [6]

Cc1cccc(C#Cc2ccccc2)n1
inactive: max response [7] -25.8% | max response [4] 9.05% | max response [5] -0.211% | Potency [6] | Potency [8]

C=CCc1cc(OC)c(O)c(C(=O)NCCO)c1
inactive: Potency [1] | max response [3] -0.342% | max response [7] -2.64% | outcome [7] | max response [4] 8.32% and 9.16% | max response [5] -1.28% and -4.54% | outcome [9, 11] | Potency [6]

O=Nc1c(-c2c(O)[nH]c3cc(Br)ccc23)[nH]c2ccccc12
active: Potency [3] 14.8 µM | Potency [7] 11.8 µM | Potency [6] 18.7 µM

NNc1nncc2ccccc12
inactive: outcome ([9]; at 17.4 µM (top of the series)) | outcome ([9]; at 44.8 µM (top of the series)) | outcome [10] inactive [at 17.4 µM] | Potency [6] | Potency [8]
active: Potency [1] 3.22 µM

CN(C)CCCC1(c2ccc(F)cc2)OCc2cc(C#N)ccc21 (stereo unspecified)
inactive: max response [2] -4.07% | max response [3] -24.9% | max response [7] -6.25% and -3.5% | max response [5] -3.81% and 4.08% | Potency [6] | Potency [8]

O=C(O)c1cccc(-c2noc(-c3ccccc3F)n2)c1
inactive: Potency [1] | outcome [2] | max response [7] -27.5% and -24.9% | outcome [7] | max response [4] -19.9% and 8.42% | max response [5] -7.81% | outcome [9, 11] | Potency [6] | Potency [8]

Nc1nc(Cl)nc2c1ncn2[C@H]1C[C@H](O)[C@@H](CO)O1
active: Potency [3] 2.35 µM | Potency [7] 1.32 µM | Potency [5] 0.935 µM
inactive: Potency [8]

CN1C(C(=O)Nc2ccccn2)=C(O)c2sccc2S1(=O)=O
inactive: Potency [1]

Oc1ccc(-c2nc(-c3ccc(F)cc3)c(-c3ccncc3)[nH]2)cc1
active: Potency [3] 11.8 µM
inactive: max response [2] -11.9% | max response [7] -6.19% | outcome [5] | Potency [6]

O=C1c2c(O)cc(O)cc2OC(c2ccc(O)c(O)c2)C1O (stereo unspecified)
inactive: max response [2] -1.4% | max response [3] -0.947% | max response [7] 2.31% | max response [5] -9.07% | Potency [6] | Potency [8]

O=c1ccc2ccc(O)c(O)c2o1
inactive: outcome [3] | outcome [7] | outcome [4] | max response [5] -1.87% | outcome [9, 11] | outcome [10] | Potency [6]

Cc1cccc(C)c1OCC(=O)N[C@@H](Cc1ccccc1)[C@@H](O)C[C@H](Cc1ccccc1)NC(=O)[C@H](C(C)C)N1CCCNC1=O
active: Potency [1] 1.69 µM

O=C1CCc2ccc(OCCCCN3CCN(c4cccc(Cl)c4Cl)CC3)cc2N1
active: Potency [1] 9.53 µM | Potency [3] 16.8 µM
inactive: outcome [7] | max response [4] -20.7% | max response [5] -18.1% | outcome [9, 11] | Potency [6] | Potency [8]

CCOC(=O)C1=C[C@@H](OC(CC)CC)[C@H](NC(C)=O)[C@@H](N)C1
inactive: max response [2] 0.667% | max response [3] -4.58% | max response [7] 1.74% | outcome [5] | Potency [6]

O=C1c2ccccc2-c2n[nH]c3cccc1c23
inactive: max response [4] -0.484% | Potency [6] | Potency [8]

CC(C)CC(=O)N[C@H](C(=O)N[C@H](C(=O)N[C@@H](CC(C)C)[C@@H](O)CC(=O)N[C@@H](C)C(=O)N[C@@H](CC(C)C)[C@@H](O)CC(=O)O)C(C)C)C(C)C (Isovaleryl-VV[Sta]A[Sta]-OH)
inactive: max response [2] 0.655% | max response [3] -5.42% | max response [4] 15.7% and 7.23% | max response [5] 0.118% | Potency [6] | Potency [8]

CN(C)CCc1c[nH]c2ccc(Cn3cncn3)cc12
active: Potency [2] 1.32 µM | Potency [3] 0.743 µM
inactive: max response [4] 8.57% | outcome [4] | Potency [6] | Potency [8]

O=C(O)c1cn(-c2ccc(F)cc2)c2cc(N3CCNCC3)c(F)cc2c1=O
inactive: max response [2] 3.53% and 1.39% | max response [3] -4.73% | max response [7] -14.9% | max response [5] -0.0226% and -6.36% | Potency [6]
active: Potency [1] 10.7 µM

C[C@H](Cc1ccc(O)c(O)c1)[C@@H](C)Cc1ccc(O)c(O)c1
inactive: outcome [7] | max response [4] -9.31% and -6.61% | max response [5] -21.7% | outcome [9, 11] | Potency [6] | Potency [8]

Nc1nc(N)c(N=O)c(OCC2CCCCC2)n1
inactive: max response [7] -17.6%
active: Potency [2] 14.8 µM | Potency [5] 16.6 µM

COc1cc2c(N3CCN(C(=O)Nc4ccc(OC(C)C)cc4)CC3)ncnc2cc1OCCCN1CCCCC1
active: Potency [3] 18.7 µM
inactive: max response [2] -25.9% and -20.4% | max response [7] 3.85% and 0.506% | max response [5] -26.1% | Potency [6] | Potency [8]

O=C(OC1C[C@H]2CC[C@@H](C1)[N+]21CCCC1)C(O)(c1ccccc1)c1ccccc1 (stereo partly specified)
active: Potency [1] 1.69 µM
inactive: max response [2] 4.02% | max response [3] 3.35% | max response [7] 1.67% | max response [5] -8.22% | Potency [6] | Potency [8]

O=C(O)c1cc(=O)c2c(OCC(O)COc3cccc4oc(C(=O)O)cc(=O)c34)cccc2o1
inactive: Potency [1]

Oc1ccc2ccccc2c1SSc1c(O)ccc2ccccc12
inactive: max response [2] -5.27% | max response [3] -1.68% | outcome [7] inactive; activator | outcome [5] | outcome [9, 11] inactive; activator | Potency [6] | Potency [8]

Cc1cc(Cl)ccc1OCCCC(=O)NO
inactive: max response [2] -2.51% | max response [7] 3.7% | Potency [6] | Potency [8]

NC(=NCc1ccccc1)NC(=O)c1nc(Cl)c(N)nc1N
inactive: max response [3] -5.25% | outcome [7] inactive; activator | max response [4] -6.74% | max response [5] 3.69% | outcome [9, 11] inactive; activator | Potency [6]

O=c1cc(N2CCOCC2)oc2c(-c3ccccc3)cccc12
inactive: Potency [6]

CCCCCCCCOc1ccccc1C(=O)Nc1ccc(C(=O)OCC[N+](C)(CC)CC)cc1
inactive: max response [2] -18.9% and -13.2% | max response [7] -9.66% | max response [4] 3.44% | max response [5] -11.9% and 2.27% | Potency [6] | Potency [8]
active: Potency [1] 6.75 µM

O=C1NC(=O)C(c2ccccc2[N+](=O)[O-])=C1Nc1ccc(O)c(Cl)c1
inactive: max response [2] -2.05% | outcome [3] | max response [7] -25.3% | outcome [5] | outcome [10] | Potency [6]

Source: PubChem BioAssay (NCATS)
